Experimental data taken from PubChem BioAssay AID2284196 (EPA ToxCast).
Calls of active or inactive are those of the source. How the source made its calls: active means hit-call score of the fitted dose curve at least 0.9, where 1 is the maximum; inactive means score below 0.9.

Molecular target: human Peripheral-type Benzodiazepine Receptor (PBR/TSPO) Antagonism, TSPO (gene 706) (UniProt P30536)
Experiment: ERF_FR_MP_hTSPO: Eurofins (ERF) Radioligand Binding LeadHunter Assay for human Peripheral-type Benzodiazepine Receptor (PBR/TSPO) Antagonism
Method: ERF_FR_MP_hTSPO is a biochemical, single-readout assay that uses extracted gene-proteins in a cell-free assay. Measurements were taken 0.25 hour after chemical dosing in a 96-well plate. See PBR Human Binding (Antagonist Radioligand) Assay, Cerep.ERF_FR_MP_hTSPO is an assay component calculated from the ERF_FR_MP_hTSPO assay. It is designed to measure radioligand binding using a type of binding reporter as detected by scintillation counting with radiometry technology.Data from the assay component ERF_FR_MP_hTSPO was analyzed at the assay endpoint, ERF_FR_MP_hTSPO, in the positive analysis fitting direction relative to DMSO as the negative control and baseline of activity. Using a type of binding reporter, loss-of-signal activity can be used to understand changes in binding as they relate to gene TSPO. To generalize the intended target to other relatable targets, this assay endpoint is annotated to the membrane protein intended target family, where the subfamily is mitochondrial associated translocator protein.
Human glioblastoma U118MG cells are used to prepare peripheral benzodiazepine receptor in modified Tris-HCl buffer pH 7.4. A 100 ug aliquot is incubated with 0.2 nM [3H] PK-11195 for 15 minutes at room temprature. Non-specific binding is estimated in the presence of 10 uM PK-11195. Membranes are filtered and washed, the filters are then counted to determine [3H] […]

Sequence of human Peripheral-type Benzodiazepine Receptor (PBR/TSPO) Antagonism, TSPO (gene 706) (P30536 whole entry, looked up): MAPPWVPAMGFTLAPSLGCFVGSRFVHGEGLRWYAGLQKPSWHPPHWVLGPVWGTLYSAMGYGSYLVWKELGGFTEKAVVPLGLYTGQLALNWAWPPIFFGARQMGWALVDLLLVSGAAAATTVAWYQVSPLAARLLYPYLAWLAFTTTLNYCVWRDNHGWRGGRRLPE

Compound | outcome | AC50
COc1cc(CCC(=O)CC(=O)CCc2ccc(O)c(OC)c2)ccc1O | inactive | 
O=C(/C=C/c1ccc(O)cc1)CC(=O)/C=C/c1ccc(O)cc1 |  | 891 nM (active)
